In the supplement of paper PMC11732987, “Enantioselective OTUD7B fragment discovery through chemoproteomics screening and high-throughput optimisation” (Communications Chemistry, 2025):
Unmarked numbers belong to inactive results.

Tests used:
Experiment in all cases: log2 ratio of Biotin-Ahx-Ub-VS probe labelling (fragment/DMSO); higher = less target engagement (more negative = stronger competition), active = hit call of the paper (q ≤ 0.05, log2 ratio ≤ -1)
Conditions in all cases: compound concentration: 200 uM; treatment time: 3 h
[1] = target: UniProt O00507
UniProt O00507, sequence (O00507 whole entry, the tested form may be a part): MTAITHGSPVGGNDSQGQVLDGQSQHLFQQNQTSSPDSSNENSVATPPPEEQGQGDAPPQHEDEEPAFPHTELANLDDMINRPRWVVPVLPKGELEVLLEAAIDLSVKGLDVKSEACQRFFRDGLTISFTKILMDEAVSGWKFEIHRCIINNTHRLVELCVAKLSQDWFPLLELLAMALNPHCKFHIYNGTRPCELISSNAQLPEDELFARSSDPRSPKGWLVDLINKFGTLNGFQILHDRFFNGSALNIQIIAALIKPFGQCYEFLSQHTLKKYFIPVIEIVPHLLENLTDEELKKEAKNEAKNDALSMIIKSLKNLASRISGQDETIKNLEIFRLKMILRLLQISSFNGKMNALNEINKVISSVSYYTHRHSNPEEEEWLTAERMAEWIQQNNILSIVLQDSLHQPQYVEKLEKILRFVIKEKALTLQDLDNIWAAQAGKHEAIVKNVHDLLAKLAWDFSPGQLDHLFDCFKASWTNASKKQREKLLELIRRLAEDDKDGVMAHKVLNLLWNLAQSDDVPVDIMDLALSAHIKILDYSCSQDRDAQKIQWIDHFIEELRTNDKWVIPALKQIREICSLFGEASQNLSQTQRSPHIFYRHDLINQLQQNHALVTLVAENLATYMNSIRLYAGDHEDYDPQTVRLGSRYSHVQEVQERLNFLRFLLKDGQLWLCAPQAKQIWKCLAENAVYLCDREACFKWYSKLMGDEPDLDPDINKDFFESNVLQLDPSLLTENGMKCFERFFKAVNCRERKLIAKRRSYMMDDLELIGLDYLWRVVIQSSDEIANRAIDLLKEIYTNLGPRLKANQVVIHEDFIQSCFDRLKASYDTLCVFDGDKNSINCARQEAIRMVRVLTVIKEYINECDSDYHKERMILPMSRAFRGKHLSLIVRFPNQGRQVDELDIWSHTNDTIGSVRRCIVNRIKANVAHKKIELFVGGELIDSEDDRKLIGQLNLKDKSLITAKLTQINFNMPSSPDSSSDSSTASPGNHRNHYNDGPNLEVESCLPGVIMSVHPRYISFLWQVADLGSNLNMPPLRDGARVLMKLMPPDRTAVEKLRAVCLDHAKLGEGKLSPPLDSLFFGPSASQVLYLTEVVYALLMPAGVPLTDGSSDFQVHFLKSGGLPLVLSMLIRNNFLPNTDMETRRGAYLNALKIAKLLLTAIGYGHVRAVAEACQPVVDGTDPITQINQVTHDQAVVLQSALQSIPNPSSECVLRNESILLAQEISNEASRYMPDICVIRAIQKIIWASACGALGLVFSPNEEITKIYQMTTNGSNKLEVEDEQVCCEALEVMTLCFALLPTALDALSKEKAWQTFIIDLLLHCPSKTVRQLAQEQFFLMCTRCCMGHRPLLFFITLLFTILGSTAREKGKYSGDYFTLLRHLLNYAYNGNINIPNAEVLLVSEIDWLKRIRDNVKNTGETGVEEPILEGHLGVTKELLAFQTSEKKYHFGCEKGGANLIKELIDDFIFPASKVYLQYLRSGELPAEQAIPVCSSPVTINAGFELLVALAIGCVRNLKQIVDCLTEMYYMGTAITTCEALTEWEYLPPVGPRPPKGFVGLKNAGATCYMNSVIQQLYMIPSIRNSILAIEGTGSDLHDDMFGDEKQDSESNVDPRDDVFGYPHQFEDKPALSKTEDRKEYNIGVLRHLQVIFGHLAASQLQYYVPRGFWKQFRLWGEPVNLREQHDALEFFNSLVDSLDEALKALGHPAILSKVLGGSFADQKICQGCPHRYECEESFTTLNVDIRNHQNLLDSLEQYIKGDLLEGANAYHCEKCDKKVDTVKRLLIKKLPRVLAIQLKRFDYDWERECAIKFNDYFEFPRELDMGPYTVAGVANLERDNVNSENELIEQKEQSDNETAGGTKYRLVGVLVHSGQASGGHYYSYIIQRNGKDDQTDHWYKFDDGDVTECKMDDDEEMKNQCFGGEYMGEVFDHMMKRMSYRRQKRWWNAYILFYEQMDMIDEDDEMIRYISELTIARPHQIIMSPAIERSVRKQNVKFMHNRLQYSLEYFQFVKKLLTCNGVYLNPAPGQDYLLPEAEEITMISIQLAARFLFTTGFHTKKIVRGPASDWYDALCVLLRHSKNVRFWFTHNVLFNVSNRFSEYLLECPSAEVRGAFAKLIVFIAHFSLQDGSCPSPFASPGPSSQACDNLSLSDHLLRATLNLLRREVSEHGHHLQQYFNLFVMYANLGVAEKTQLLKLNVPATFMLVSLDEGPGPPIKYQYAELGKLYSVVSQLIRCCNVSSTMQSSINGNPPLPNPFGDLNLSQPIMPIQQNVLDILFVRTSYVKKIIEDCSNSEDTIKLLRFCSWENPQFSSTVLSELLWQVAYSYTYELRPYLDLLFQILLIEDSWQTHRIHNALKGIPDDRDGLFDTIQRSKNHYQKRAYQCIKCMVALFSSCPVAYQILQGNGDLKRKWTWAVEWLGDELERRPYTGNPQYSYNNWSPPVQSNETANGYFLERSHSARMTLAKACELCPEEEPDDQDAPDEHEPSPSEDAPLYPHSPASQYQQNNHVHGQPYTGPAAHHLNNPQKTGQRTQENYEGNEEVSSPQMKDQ
Summary of the method: (§1)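 Triplicate samples of HEK293T lysate, 495 µg each, received fragment at 200 µM or vehicle for 3 h, followed by Biotin-Ahx-Ub-VS (0.5 µM final) for 1 h. After NeutrAvidin enrichment of labelled DUBs and LysC/trypsin digestion, peptides were run by diaPASEF LC-MS/MS. The values are average log2 fragment/vehicle ratios from global-median-normalised Spectronaut label-free quantities, tested by unpaired t-test on proteins having ≥2 unique peptides.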

[2] = target: UniProt P51784
UniProt P51784, sequence (P51784 whole entry): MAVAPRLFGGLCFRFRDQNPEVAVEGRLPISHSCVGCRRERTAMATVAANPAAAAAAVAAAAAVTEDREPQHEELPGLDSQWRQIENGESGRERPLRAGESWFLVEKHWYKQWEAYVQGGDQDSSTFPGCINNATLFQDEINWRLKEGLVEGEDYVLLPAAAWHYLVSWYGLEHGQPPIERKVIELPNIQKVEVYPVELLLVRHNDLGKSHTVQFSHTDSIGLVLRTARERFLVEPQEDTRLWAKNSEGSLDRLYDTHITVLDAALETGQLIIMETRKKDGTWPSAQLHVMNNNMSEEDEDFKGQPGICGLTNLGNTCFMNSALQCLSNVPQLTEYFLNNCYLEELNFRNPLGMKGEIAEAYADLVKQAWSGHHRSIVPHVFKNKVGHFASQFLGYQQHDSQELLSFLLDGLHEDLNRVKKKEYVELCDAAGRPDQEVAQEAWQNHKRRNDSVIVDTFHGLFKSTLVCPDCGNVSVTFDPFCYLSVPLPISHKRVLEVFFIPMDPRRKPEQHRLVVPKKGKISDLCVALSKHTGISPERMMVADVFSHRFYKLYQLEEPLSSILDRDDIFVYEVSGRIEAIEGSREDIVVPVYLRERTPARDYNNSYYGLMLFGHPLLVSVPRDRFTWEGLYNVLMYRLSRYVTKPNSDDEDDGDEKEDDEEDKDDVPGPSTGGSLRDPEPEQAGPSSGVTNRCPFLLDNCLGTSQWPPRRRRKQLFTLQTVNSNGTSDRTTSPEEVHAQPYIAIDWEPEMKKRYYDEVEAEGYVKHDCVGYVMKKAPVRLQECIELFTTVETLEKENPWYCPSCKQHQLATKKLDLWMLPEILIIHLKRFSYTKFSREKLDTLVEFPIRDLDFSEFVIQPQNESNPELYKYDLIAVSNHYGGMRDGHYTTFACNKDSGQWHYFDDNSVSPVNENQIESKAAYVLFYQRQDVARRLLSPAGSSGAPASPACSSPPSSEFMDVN
Summary of the method: as §1

[3] = target: T1, UniProt Q5T2D3
T1 sequence (whole entry): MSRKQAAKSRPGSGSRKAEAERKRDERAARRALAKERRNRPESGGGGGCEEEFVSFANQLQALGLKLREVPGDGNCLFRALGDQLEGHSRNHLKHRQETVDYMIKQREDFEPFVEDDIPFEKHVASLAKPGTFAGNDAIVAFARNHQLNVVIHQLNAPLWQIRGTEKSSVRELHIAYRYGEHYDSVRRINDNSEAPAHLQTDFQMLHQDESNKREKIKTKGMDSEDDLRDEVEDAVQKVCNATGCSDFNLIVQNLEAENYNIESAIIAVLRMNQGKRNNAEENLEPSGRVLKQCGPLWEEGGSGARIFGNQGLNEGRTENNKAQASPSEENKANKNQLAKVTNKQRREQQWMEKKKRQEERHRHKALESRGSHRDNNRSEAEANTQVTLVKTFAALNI
Summary of the method: as §1

[4] = target: T2, UniProt Q8TE49
T2 sequence (whole entry): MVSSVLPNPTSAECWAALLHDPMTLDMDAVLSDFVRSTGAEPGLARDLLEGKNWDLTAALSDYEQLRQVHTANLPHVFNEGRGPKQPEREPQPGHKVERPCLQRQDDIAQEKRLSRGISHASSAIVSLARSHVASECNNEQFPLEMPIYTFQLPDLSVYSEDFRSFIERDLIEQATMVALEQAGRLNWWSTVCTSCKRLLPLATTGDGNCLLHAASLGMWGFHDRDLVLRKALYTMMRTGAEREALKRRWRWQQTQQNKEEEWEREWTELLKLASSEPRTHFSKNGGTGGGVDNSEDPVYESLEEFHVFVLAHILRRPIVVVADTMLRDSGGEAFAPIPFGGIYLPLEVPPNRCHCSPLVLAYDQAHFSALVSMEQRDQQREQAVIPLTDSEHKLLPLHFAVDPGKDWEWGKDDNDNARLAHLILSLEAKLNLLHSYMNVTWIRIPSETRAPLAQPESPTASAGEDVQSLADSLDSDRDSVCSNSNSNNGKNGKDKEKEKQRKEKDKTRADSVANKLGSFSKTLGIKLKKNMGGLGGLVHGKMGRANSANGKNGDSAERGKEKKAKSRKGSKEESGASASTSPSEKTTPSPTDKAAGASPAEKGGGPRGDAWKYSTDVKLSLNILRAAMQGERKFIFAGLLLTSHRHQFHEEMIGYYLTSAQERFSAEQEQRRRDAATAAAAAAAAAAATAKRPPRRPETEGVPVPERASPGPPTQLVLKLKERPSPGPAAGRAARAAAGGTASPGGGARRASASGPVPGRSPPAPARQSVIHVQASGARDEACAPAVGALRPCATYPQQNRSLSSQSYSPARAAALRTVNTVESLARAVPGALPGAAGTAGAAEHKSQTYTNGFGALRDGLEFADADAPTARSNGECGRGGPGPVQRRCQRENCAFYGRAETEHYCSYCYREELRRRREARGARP
Summary of the method: as §1

[5] = target: T3, UniProt Q9P2H5
T3 sequence (whole entry): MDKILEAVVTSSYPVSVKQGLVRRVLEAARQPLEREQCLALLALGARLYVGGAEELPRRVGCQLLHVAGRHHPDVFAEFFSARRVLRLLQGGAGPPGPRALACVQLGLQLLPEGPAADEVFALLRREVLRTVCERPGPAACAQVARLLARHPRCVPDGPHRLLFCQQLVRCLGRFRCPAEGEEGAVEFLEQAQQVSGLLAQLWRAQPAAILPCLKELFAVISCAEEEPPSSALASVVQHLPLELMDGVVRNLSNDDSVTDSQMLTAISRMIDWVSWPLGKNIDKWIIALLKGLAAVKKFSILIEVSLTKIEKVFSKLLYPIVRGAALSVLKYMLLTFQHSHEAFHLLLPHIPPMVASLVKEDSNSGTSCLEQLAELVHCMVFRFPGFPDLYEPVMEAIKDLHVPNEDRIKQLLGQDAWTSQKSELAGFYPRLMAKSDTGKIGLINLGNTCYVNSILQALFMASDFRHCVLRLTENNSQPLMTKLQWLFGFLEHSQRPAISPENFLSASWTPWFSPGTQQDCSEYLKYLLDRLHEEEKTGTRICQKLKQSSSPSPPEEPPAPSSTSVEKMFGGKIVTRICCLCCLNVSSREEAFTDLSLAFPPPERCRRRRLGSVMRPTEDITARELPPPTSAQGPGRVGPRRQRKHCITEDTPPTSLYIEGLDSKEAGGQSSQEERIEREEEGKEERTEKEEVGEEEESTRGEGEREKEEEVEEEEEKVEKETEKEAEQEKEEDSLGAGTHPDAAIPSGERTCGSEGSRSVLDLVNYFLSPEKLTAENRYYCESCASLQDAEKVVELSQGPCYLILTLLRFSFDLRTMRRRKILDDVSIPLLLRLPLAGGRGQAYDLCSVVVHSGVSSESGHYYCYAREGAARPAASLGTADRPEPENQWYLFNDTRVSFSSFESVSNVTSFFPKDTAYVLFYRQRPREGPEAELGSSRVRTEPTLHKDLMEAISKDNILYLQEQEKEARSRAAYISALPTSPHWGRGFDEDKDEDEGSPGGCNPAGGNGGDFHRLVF
Summary of the method: as §1

[6] = target: T4, UniProt Q9UGI0
T4 sequence (whole entry): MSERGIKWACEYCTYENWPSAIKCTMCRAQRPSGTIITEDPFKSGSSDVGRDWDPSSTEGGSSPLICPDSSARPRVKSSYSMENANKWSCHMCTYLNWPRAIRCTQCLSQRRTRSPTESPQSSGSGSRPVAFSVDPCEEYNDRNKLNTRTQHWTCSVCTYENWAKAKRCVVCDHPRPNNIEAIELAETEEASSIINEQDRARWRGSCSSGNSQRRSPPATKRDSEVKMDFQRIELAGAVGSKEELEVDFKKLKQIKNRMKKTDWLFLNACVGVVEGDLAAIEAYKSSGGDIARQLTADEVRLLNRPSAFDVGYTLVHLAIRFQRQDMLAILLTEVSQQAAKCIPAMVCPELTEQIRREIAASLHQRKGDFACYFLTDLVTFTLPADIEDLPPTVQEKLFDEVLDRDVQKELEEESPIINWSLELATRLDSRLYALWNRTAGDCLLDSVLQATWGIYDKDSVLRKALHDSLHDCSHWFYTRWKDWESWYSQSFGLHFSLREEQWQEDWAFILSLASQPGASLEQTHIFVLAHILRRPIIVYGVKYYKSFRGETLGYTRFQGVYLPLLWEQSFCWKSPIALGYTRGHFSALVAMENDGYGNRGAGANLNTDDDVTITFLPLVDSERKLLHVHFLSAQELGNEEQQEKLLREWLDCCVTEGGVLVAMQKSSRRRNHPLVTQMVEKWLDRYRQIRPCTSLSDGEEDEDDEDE
Summary of the method: as §1

[7] = target: T5, YOD1 (UniProt Q5VVQ6)
T5 sequence (whole entry): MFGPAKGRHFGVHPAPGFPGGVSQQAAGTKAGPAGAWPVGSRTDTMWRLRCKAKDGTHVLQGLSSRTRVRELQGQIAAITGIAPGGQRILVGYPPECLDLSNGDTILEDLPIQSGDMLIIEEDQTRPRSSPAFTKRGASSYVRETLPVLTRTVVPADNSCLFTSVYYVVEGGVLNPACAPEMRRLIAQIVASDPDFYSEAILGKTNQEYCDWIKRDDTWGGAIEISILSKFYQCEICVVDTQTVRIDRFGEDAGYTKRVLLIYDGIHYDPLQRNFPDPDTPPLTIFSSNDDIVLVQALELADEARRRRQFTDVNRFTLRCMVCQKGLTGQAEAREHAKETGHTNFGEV
Summary of the method: as §1

Structure (SMILES)	log2 ratio of Biotin-Ahx-Ub-VS probe labelling [1]	log2 ratio of Biotin-Ahx-Ub-VS probe labelling [2]	log2 ratio of Biotin-Ahx-Ub-VS probe labelling [3]	log2 ratio of Biotin-Ahx-Ub-VS probe labelling [4]	log2 ratio of Biotin-Ahx-Ub-VS probe labelling [5]	log2 ratio of Biotin-Ahx-Ub-VS probe labelling [6]	log2 ratio of Biotin-Ahx-Ub-VS probe labelling [7]
CC1Cc2ccccc2N1C(=O)CCl (stereo not drawn)	-0.438	-0.254	-0.151	-0.28	-0.127	-0.604	-0.114
CCCn1nccc1NC(=O)CCl	-0.381	-0.0768	-0.0284	-1.02 (active)	-0.452	-0.251	-0.159
CCC1c2ccsc2CCN1C(=O)CCl (stereo not drawn)	-0.266	-0.306	-0.0335	-0.771	-0.118	-0.444	-0.026
CN(C(=O)CCl)c1nc2ccccc2s1	0.257	-0.083	-0.0566	-0.558	-0.266	-1.12 (active)	0.155
CC(=O)C1CCCCN1C(=O)CCl (stereo not drawn)	0.17	0.028	-0.0455	-0.492	-0.14	0.121	-0.0382
Cc1ccccc1C1(CNC(=O)CCl)CCOCC1	0.332	0.00427	-0.0687	-0.333	-0.221	-0.577	-0.0207
O=C(CCl)NCC(=O)N1CCCC1	-0.0296	0.172	-0.355	-0.471	-0.207	-0.151	-0.225
Cc1c(NC(=O)CCl)c(=O)n(-c2ccccc2)n1C	0.221	-0.106	-0.105	-0.377	-0.286	0.0727	-0.128
Cl.O=C(CCl)NCCN1CCc2ccccc21	-0.631	-0.722	-0.805	-0.934	-0.844	-0.971	-0.814
COc1ccccc1C(C)NC(=O)CCl (stereo not drawn)	-0.445	-0.212	-0.15	-0.696	-0.277	-0.788	-0.23
Cc1ccn2cc(CNC(=O)CCl)nc2c1.Cl	0.237	-0.0387	-0.599	-0.359	-0.141	-0.262	0.0926
O=C(CCl)N1CCc2[nH]c3ccccc3c2C1	-1.27 (active)	-0.429	-0.115	-0.338	-0.439	-1.68 (active)	-0.2
O=C(CCl)Nc1nc(-c2cccs2)cs1	-0.168	0.104	-0.239	-0.68	-0.138	-2.34 (active)	0.237
CCc1c[nH]c(CNC(=O)CCl)n1.Cl	-0.772	-0.123	-0.363	-0.324	-0.147	-0.736	-0.491
Cc1ccc(CNC(=O)CCl)nc1C.Cl	-0.661	0.353	-0.0639	-0.343	0.102	-0.161	-0.259
CC(NC(=O)CCl)c1cccc(Cl)c1 (stereo not drawn)	-0.176	-0.0638	-0.271	-0.632	-0.25	-1.18 (active)	-0.167
O=C(CCl)Nc1ccc(F)cc1F	-0.387	0.0319	-0.334	-0.55	-0.199	-0.962	-0.107
O=C(CCl)Nc1ccccc1C(F)(F)F	-0.463	-0.127	-0.319	-0.411	0.0663	-0.466	-0.621
O=C(CCl)N1CCC(O)(Cc2ccc(F)cc2)C1 (stereo not drawn)	-0.253	0.313	-0.16	-0.0913	0.0413	-0.196	0.2
